Measurements taken from PubChem BioAssay AID588591 (National Center for Advancing Translational Sciences (NCATS), 2011).
Among all 390,000 compounds or so, about 4,700 (1.2%) were called active. About 4% were inconclusive and are not listed. Calls come from the whole dose curve; as a rule, active = well fitted inhibition curve with a large enough effect; inconclusive = small, poorly fitted or top-dose-only effect, or another doubt; inactive = no such curve, though single readings can be large or run the other way. The list comes from a sample in which actives are over-represented; it also holds similar structures and randomly drawn compounds. Where a call stands in place of a potency, no number is given.

target: DNA polymerase eta (Homo sapiens) (UniProt Q9Y253); experiment: qHTS for Inhibitors of Polymerase Eta; details: recombinant Pol eta, fluorescent DNA replication assay; series mostly up to 114 µM
Sequence (Q9Y253 whole entry, looked up): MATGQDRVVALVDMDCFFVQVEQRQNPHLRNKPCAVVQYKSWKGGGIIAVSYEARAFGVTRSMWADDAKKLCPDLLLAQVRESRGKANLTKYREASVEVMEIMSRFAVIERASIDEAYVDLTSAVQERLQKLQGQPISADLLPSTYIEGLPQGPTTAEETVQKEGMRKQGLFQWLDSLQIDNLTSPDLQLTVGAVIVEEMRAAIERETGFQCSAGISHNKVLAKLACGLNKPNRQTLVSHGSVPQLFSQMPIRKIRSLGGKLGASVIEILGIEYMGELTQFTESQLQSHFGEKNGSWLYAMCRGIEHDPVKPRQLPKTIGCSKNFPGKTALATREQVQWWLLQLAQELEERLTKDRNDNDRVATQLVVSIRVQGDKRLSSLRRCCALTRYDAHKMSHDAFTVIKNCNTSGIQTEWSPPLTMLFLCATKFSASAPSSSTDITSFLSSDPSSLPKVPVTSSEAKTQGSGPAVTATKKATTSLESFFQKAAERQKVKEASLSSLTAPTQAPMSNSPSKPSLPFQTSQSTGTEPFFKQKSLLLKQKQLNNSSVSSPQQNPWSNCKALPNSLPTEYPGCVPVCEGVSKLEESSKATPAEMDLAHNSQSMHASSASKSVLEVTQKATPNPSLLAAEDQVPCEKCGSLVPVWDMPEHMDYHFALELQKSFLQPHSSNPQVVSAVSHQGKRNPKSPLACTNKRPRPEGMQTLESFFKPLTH
Procedure, shortened: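 Fluorescent replication assay: 50 nM final substrate added after a 15 min room-temperature compound preincubation with 10 nM enzyme. Signal taken at 0 min and again at 10 min.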
Potency is the fitted concentration of half-maximal effect.

Structure (SMILES) | Potency
O=C(CN1C(=O)CCn2nc(-c3ccccc3)cc21)NCc1ccccc1 | inactive
Cc1ccc(C(=O)O)cc1-c1ccc(/C=C2\SC(=O)N(CC(=O)Nc3ccc4c(c3)OCO4)C2=O)o1 | 4.47 µM (active)
O=C(/C=C/c1ccc([N+](=O)[O-])o1)NNC(=O)c1ccc(F)cc1 | 79.4 µM (active)
CC(C)(C)CC(=O)Nc1nnc(SCC(=O)NCc2cccs2)s1 | inactive
COc1cc(O)c2c(=O)c3c(O)c(O)ccc3oc2c1OC | inactive
Cc1ccc2nc(CNC(=O)c3ccccc3)[nH]c2c1 | inactive
Cc1nn(-c2nc(-c3ccccc3)cc(C(F)(F)F)n2)c(C)c1Cl | inactive
CC(=O)c1c(C)[nH]c(C(=O)COc2ccc3c(C)cc(=O)oc3c2)c1C | inactive
COc1ccc(N2CCN(C3CCCCC3NS(=O)(=O)c3ccccc3)CC2)cc1 (stereo not given) | inactive
O=C(N/N=C/c1cccc([N+](=O)[O-])c1)C1CC(=O)N(c2ccc(Br)cc2)C1 (stereo not given) | inactive
Cc1cccc(NC(=O)C2CCN(C(=O)NC3CCCCC3)CC2)c1 | inactive
CCOC(=O)Cc1csc(NC(=O)CN(C)S(=O)(=O)c2ccc3c(c2)CCC(=O)N3)n1 | inactive
CN(C)S(=O)(=O)c1cccc(-c2nn(-c3ccccc3)cc2/C=C2\SC(=S)N(CC(=O)O)C2=O)c1 | 35.5 µM (active)
CC(=O)c1ccc(NC(=O)CCc2nnc3ccc(NCc4ccco4)nn23)cc1 | inactive
COc1ccc(-n2ccnc(NCCc3ccc(Cl)cc3)c2=O)cc1OC | inactive
CCOC(CNC(=O)C1CCN(S(=O)(=O)c2ccc3nc4c(c(C(=O)O)c3c2)CC(C)CC4)CC1)OCC (stereo not given) | 31.6 µM (active)
CCOc1ccccc1NC(=O)Cc1cccs1 | 44.7 µM (active)
O=C(CCc1nnc2ccc(NCc3ccco3)nn12)Nc1cc(F)ccc1F | 50.1 µM (active)
Cc1ccc2oc(=O)c3cnn(CC(=O)N4CCN(c5cccc(Cl)c5)CC4)c3c2c1 | inactive
CC1CCCN(c2csc3ccc(F)cc3c2=O)C1 (stereo not given) | inactive

Structure (SMILES) | Potency
Cc1noc(NS(=O)(=O)c2ccc(NC(=O)c3oc4ccc(F)cc4c3C)cc2)c1C | inactive
Cc1nnc(SC(C)C(=O)Nc2ccc(S(=O)(=O)NC3CCCCC3)cc2)s1 (stereo not given) | inactive
CCOC(=O)c1ccc(NC(=O)CCS(=O)(=O)c2ccc3c(c2)oc(=O)n3C)cc1 | inactive
CCN(c1ccc(Cl)cc1)S(=O)(=O)c1nnc(NC(=O)c2ccco2)s1 | 39.8 µM (active)
COc1ccc(-c2nn(CC(=O)Nc3ccccc3F)c3c2cnc2ccc(F)cc23)cc1 | inactive
COc1ccc(CCNC(=O)CCCn2c(=O)c3ccccc3n(Cc3ccc(C)cc3)c2=O)cc1OC | inactive
CCc1cc2c(-c3ccccc3)cc(=O)oc2c2c1OCN(Cc1ccc(C)cc1)C2 | inactive
O=C(O)C(c1ccccc1)N1C(=O)/C(=C\c2ccc(-c3cccc(Cl)c3)o2)SC1=S (stereo not given) | 44.7 µM (active)
Cc1ccc(N(Cc2cc(=O)[nH]c3ccccc23)C(=O)CCl)cc1 | 56.2 µM (active)
CCS(=O)(=O)N1CCc2cc(C(=O)NCc3ccc(OC)cc3)ccc21 | inactive
CCOC(=O)c1ccc(N2C(=O)c3[nH]nc(-c4ccccc4)c3C2c2ccc(C(C)C)cc2)cc1 (stereo not given) | inactive
CC(C)CC(=O)NCC(c1ccc2c(c1)OCO2)N1CCN(c2ccc(F)cc2)CC1 (stereo not given) | inactive
Cc1ccc(CCNC(=O)c2ccc(CNS(=O)(=O)c3ccc(C)cc3)cc2)cc1 | inactive
Cc1c(-c2cccc(NC(=O)C(C)(C)C)c2)nc2ncccn12 | inactive
COc1ccccc1-n1c(-c2cc(-c3ccco3)[nH]n2)n[nH]c1=S | 50.1 µM (active)
Cc1ccc2nc3c(cc(C(=O)NC4CCCCC4)c(=N)n3C(C)C)c(=O)n2c1 | inactive
COc1ccc(NC(=O)CCc2nnc3n(CC(C)C)c(=O)c4ccccc4n23)cc1OC | inactive
O=C(CCS(=O)(=O)c1ccc2c(c1)NC(=O)CO2)Nc1cccc(C(F)(F)F)c1 | inactive
O=C(CCc1cn(Cc2ccc(F)cc2)c2ccccc12)NC1CCCCC1 | inactive
Cc1ccc(Cn2cc(CCC(=O)NCc3ccc(OC(C)C)cc3)c3ccccc32)cc1 | inactive

Structure (SMILES) | Potency
CCN(CC)CCCC(C)Nc1ccnc2cc(Cl)ccc12 (stereo not given) | inactive
COc1ccc(NC(=O)CSC2=Nc3ccccc3C3=NC(CC(=O)NCc4ccccc4OC)C(=O)N23)cc1Cl (stereo not given) | inactive
COc1cccc(-n2ccn(CC(=O)NCc3ccc(C)cc3)c(=O)c2=O)c1 | inactive
COc1ccc(Br)cc1CNC(=O)c1cc(=O)[nH]c2ccc(S(=O)(=O)N3CCCC3)cc12 | inactive
CCCCc1nn2c(=O)cc(COC(=O)c3cccc(NC(=O)COc4ccccc4)c3)nc2s1 | inactive
CCCn1c(NCc2ccc(N(CC)CC)cc2)nc2ccccc21 | inactive
CCOC(=O)C1=C(c2ccc(OC)cc2)C(=O)c2ccccc2C1=O | 89.1 µM (active)
Cc1ccn2c(=O)nc(SCC(=O)NCc3ccc(F)cc3)nc2c1 | 28.2 µM (active)
COc1ccc(CNC(=O)c2ccc3c(c2)nc2n3CCOC2)c(OC)c1 | inactive
O=C(CSc1ncc(-c2ccccc2)[nH]1)Nc1ccc(F)cc1F | inactive
COc1cc(NC(=O)COC(=O)c2cnc(C)cn2)c(C)cc1[N+](=O)[O-] | inactive
CCOc1ccc(NC(=O)C/C(C)=N/NC(=O)Cc2cccs2)cc1 | inactive
COc1ccc(OC)c2sc(N3CCN(C(=O)C4COc5ccccc5O4)CC3)nc12 (stereo not given) | inactive
CC1(C)N=C(SCc2ccccc2Cl)c2ccccc2N1 | inactive
Cc1ccc(Cc2c(C)nc3nc(SCC(=O)NCCN4CCOCC4)nn3c2C)cc1 | inactive
O=C(CC1Oc2ccc(Cl)cc2NC1=O)NCc1ccccc1 (stereo not given) | inactive
CCCCn1cc(S(=O)(=O)c2ccc(OCC)cc2)c(=O)c2cc(OC)c(OC)cc21 | inactive
CC(=O)Nc1c(C)nn(-c2ccccc2)c1N1CCC(C(=O)Nc2cc(Cl)ccc2C)CC1 | inactive
OC[C@H]1O[C@@H](n2cnc3c(NC4CCCC4)ncnc32)[C@H](O)[C@H]1O | inactive
CC(C)(C)c1ccc(C(=O)NCC(c2ccco2)S(=O)(=O)c2ccc(F)cc2)cc1 (stereo not given) | inactive
